Measurements: PubChem BioAssay AID1026 (Columbia University Molecular Screening Center, 2008)
The source made the active and inactive calls. No rule for the calls is given here.

What follows are compounds tested against Bifunctional epoxide hydrolase 2 (Homo sapiens) (UniProt P34913) (assay: sEH inhibitor concentration-response potency, dose response, biochemical, human sEH, fluorescence, Infinite200 (AID 1026)). Settings: recombinant human sEH, fluorogenic substrate, at 0.2 µM, active compounds read high.
Sequence of Bifunctional epoxide hydrolase 2 (Homo sapiens) (P34913 whole entry, looked up): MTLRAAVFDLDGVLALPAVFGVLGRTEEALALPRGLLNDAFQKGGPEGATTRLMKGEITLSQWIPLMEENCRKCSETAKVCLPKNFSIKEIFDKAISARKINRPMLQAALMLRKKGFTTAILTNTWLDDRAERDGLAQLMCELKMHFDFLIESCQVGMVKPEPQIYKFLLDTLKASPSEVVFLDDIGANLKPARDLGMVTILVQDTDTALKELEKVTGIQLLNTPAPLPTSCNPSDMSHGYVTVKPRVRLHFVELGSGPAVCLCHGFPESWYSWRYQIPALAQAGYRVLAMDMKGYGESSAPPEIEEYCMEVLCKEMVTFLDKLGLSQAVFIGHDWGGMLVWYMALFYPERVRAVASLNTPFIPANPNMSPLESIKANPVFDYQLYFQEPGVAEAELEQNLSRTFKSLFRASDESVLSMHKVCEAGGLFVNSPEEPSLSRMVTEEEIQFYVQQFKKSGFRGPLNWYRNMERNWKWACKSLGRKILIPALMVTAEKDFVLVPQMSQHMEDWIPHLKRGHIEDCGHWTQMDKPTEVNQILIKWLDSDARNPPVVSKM

inhibition, inactive:
CC1CCCCN1C(=O)NC12CC3CC(CC(C3)C1)C2 (stereo not given) 16.8%
O=C(N/N=C\c1ccc(Cl)s1)c1cccs1 74%
COc1cccc(CNC(=O)C2CCC(CNS(=O)(=O)c3cccc4nsnc34)CC2)c1 (stereo not given) 50.1%
Cc1ccccc1C(=O)N1CCC(C(=O)Nc2ccc(S(=O)(=O)N(C)C(C)C)cc2)CC1 50.3%
CCN(CCNC(=O)C1CCN(Cc2nc(-c3cccc(Cl)c3)oc2C)CC1)c1ccccc1 45.4%
O=C(NCCC1=CCCCC1)C1CCN(c2nc3ccccc3o2)CC1 45.6%
CCC(C)NC(=O)Nc1ccc2c(c1)N(C)C(=O)c1ccccc1S2 (stereo not given) 59.7%
O=C(CCCCCn1c(=S)[nH]c2ccccc2c1=O)NCc1ccc2c(c1)OCO2 59.3%
Cc1cccc(NC(=O)Nc2cccc(Oc3c(F)c(F)c(F)c(F)c3F)c2)c1 47.7%
CC(C)(C)c1cnnn1-c1ccc(NC(=O)c2ccc3c(c2)OCO3)cc1 68.6%
CC(Cc1cccs1)NC(=O)Nc1cccc(Cl)c1 (stereo not given) 51.7%
O=C(Nc1cnn(Cc2ccccc2)c1)NC12CC3CC(CC(C3)C1)C2 59.3%
CC(=O)NC(=S)Nc1ccc(NC(=O)COc2ccc(Cl)cc2Cl)cc1 44.2%
O=C(Nc1ccccc1)Nc1ccc(S(=O)(=O)N2CCCCC2)cc1 72.3%
Cc1ccc(CCNC(=O)C2CCCN(S(=O)(=O)c3cccc4nsnc34)C2)cc1 (stereo not given) -5.2%
